PubChem BioAssay (NCATS)
Values joined by “and” are separate entries in the source; they are usually repeats but may differ in a detail not shown here. Identical values can stand only once. Records with an inconclusive call do not appear. Active and inactive are the calls of the source. Calls follow the shape of the full dose curve.

experiment: Primary qHTS to identify inhibitors of SARS-CoV-2 cell entry (AID 1645846); details: SARS-CoV-2 pseudovirus cell entry assay, luminescence; activity change, negative = inhibition: at 57.1 µM (top of the series) unless noted; series mostly up to 57.1 µM; also: nearly all actives have a fitted effect of over 45% in size
Outline: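 HEK293 cells stably expressing human ACE2, pre-treated 1 h with compound, then infected with MLV particles pseudotyped with Wuhan-Hu-1 spike (C-terminal 19-aa truncation). Luciferase luminescence after 48 h at 37 °C, normalised to spike PP and bald PP.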
Potency is read from the fitted curve at half-maximal effect.

Row | SMILES | Potency | activity change, negative = inhibition
1 | OCCn1cc(-c2cnc3nnn(Cc4ccc5ncccc5c4)c3n2)cn1 | inactive | 
2 | O=C(Nc1cccc(C2=NCCN2)c1)Nc1cccc(C2=NCCN2)c1 | inactive | 
3 | CC[C@@H](C)[C@H](NC(=O)[C@H](CC1CCCCC1)NC(=O)c1ccno1)C(=O)N1CCC2(CCc3ccccc32)CC1 | inactive | 
4 | N#Cc1c(O)c2c(-c3ccc(-c4ccccc4O)cc3)csc2[nH]c1=O |  | 3.57%
5 | CNCc1ccc(-c2[nH]c3cc(F)cc4c3c2CCNC4=O)cc1 |  | -28.3%
6 | CC(C)(C)c1cc(C(=O)O)c(NC(=O)Nc2ccc3[nH]ncc3c2)s1 | inactive | 
7 | CC(C)c1ccc2c(c1)c(SC(C)(C)C)c(CC(C)(C)C(=O)O)n2Cc1ccc(Cl)cc1 | inactive | 
8 | O=C(O)CCC1CCC(c2cc(F)ccc2F)(S(=O)(=O)c2ccc(Cl)cc2)CC1 (stereo not drawn) |  | -2.05%
9 | CC(C)(C)NCC(O)c1ccc(O)c(CO)c1 (stereo not drawn) | inactive | 
10 | C#Cc1cccc(Nc2ncnc3cc(OC)c(OCCCCCCC(=O)NO)cc23)c1 | inactive | 
11 | CC(=O)N[C@@H](Cc1ccc(O)cc1)C(=O)O | inactive | 
12 | COc1cc2c(Oc3ccc(NC(=O)C4(C(=O)Nc5ccc(F)cc5)CC4)cc3F)ccnc2cc1OCCCN1CCOCC1 | 8.91 µM (active) | 
13 | CN1CCN(c2c(F)cc3c(=O)c(C(=O)O)cn4c3c2OCN4C)CC1 | inactive | 
14 | CCOc1cc2ncc(C#N)c(Nc3ccc(OCc4ccccn4)c(Cl)c3)c2cc1NC(=O)/C=C/CN(C)C | 8.91 µM (active) and 2.51 µM (active) | 
15 | Cc1cn(-c2cc(NC(=O)c3ccc(C)c(Nc4nccc(-c5cccnc5)n4)c3)cc(C(F)(F)F)c2)cn1 |  | -29.3%
16 | O=C(O)[C@@H](c1ccc(OCc2ccc3ccccc3n2)cc1)C1CCCC1 |  | -23.5%
17 | CN(C(=O)C(Cl)Cl)c1ccc(OC(=O)c2ccco2)cc1 | inactive | 
18 | O=C(O)CNC(=O)CNC(=O)CNC(=O)CSC(=O)c1ccccc1 |  | 1.66%
19 | CCCOC(=O)c1ccc(O)cc1 | inactive | 

Row | SMILES | Potency | activity change, negative = inhibition
20 | Cn1cc(-c2[nH]c3cc(NC(=O)[C@H](N)C4CCCCC4)cc4c3c2C=NNC4=O)cn1 | 8.91 µM (active) | 
21 | O=C(Nc1ccccc1-c1cn2c(CN3CCNCC3)csc2n1)c1cnc2ccccc2n1 | 7.94 µM (active) | 
22 | C[C@@H](Oc1cc(-c2cnn(C3CCNCC3)c2)cnc1N)c1c(Cl)ccc(F)c1Cl | 11.2 µM (active) | 
23 | COCCNCCCn1c(C(=O)CF)c(-c2ccc(C)cc2)c2c(N)ncnc21 | inactive | 
24 | CCCCCN(CCC12CC3CC(CC(C3)C1)C2)C(=O)NCCCc1ccncc1 |  | -12.6%
25 | CCCCC(CC)COC(=O)c1ccc(N(C)C)cc1 (stereo not drawn) |  | 4.94%
26 | CC1=C(C/C=C(\C)CCC[C@H](C)CCC[C@H](C)CCCC(C)C)C(=O)c2ccccc2C1=O | inactive | 
27 | COc1cc(Nc2ncc(F)c(Nc3ccc4c(n3)NC(=O)C(C)(C)O4)n2)cc(OC)c1OC | inactive | 
28 | COc1ccc(CC2SC(=O)NC2=O)cc1C(=O)NCc1ccc(C(F)(F)F)cc1 (stereo not drawn) |  | -1.76%
29 | CCN1CCN(c2cc3c(cc2F)c(=O)c(C(=O)O)cn3C2CC2)CC1 | inactive | 
30 | [O-][n+]1cccc(/C(Cl)=N/OC[C@@H](O)CN2CCCCC2)c1 | inactive | 
31 | O=C(O)c1ccc2cc(-c3ccc(O)c(C45CC6CC(CC(C6)C4)C5)c3)ccc2c1 | 1.58 µM (active) | 
32 | C#CC(C)(CC)OC(=O)c1ccccc1C(=O)O (stereo not drawn) |  | 3.66%
33 | Cn1c(NCCN(CCO)CCCc2ccc([N+](=O)[O-])cc2)cc(=O)n(C)c1=O |  | -16.7% and 1.27%
34 | Cc1cnc(Nc2ccc(OCCN3CCCC3)cc2)nc1Nc1cccc(S(=O)(=O)NC(C)(C)C)c1 | 22.4 µM (active) | 
35 | NC(=O)c1ccc(I)c([N+](=O)[O-])c1 |  | -6.13%
36 | COc1cc2c(cc1OC)CC(=O)N(CCCN(C)C[C@H]1Cc3cc(OC)c(OC)cc31)CC2 |  | -5.42% and -13.8%
37 | Cc1cc(C(=O)NNCc2ccccc2)no1 |  | -26.2% [at 114 µM]
38 | CC(C)c1ccc(Cn2ccc3c4c(N)nc(NC5CC5)nc4ccc32)cc1 |  | -96.8%
